# Reference: paper PMC7862700, “An all-to-all approach to the identification of sequence-specific readers for epigenetic DNA modifications on cytosine”
# Columns and labels:
# Experiment in all cases: DAPPL (digital affinity profiling via proximity ligation, sequencing); 10 mM Tris-HCl pH 7.5, 50 mM NaCl, 1 mM DTT, 4% glycerol, room temperature, 30 min; GST-TFs on glutathione beads, 16-mer random dsDNA library, 0.1% formaldehyde crosslink after washing; high values mean tight binding
# Details in all cases: protein: recombinant; tags: N-terminal GST; dsDNA, one strand shown
# [1] = target: T1, FLI1 (Homo sapiens, UniProt Q01543 1-452)
# T1 sequence: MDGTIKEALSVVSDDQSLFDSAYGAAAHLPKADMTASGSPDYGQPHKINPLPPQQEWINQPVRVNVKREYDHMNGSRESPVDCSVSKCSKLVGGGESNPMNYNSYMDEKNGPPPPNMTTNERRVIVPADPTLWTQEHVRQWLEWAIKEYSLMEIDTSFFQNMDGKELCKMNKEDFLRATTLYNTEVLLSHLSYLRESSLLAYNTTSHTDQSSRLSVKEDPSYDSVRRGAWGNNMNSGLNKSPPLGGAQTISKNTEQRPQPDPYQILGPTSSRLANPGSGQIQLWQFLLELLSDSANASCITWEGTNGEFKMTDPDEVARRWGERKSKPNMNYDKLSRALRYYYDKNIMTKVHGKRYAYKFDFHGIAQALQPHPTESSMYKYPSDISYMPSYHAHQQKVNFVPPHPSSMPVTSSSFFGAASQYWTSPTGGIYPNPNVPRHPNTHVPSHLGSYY
# Summary of the method: (§1)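 Sequencing on an Illumina NextSeq500 followed washing, crosslinking with 0.1% formaldehyde, proximity ligation (BsaI/T4 ligase, 1 h, 37 °C) and PCR amplification of pools that had been incubated for 30 min at room temperature with 200 nmole of a random double-stranded 16-mer DNA library in Tris/NaCl/DTT/glycerol buffer. Each pool held DNA-barcoded human transcription factors, expressed in yeast as GST fusions and captured on glutathione beads, plus a tag-only sample. Binding signal is a hexamer's read frequency for a factor divided by its frequency in the tag-only sample.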
# [2] = target: T2, ELK1 (Homo sapiens, UniProt P19419 1-428)
# T2 sequence: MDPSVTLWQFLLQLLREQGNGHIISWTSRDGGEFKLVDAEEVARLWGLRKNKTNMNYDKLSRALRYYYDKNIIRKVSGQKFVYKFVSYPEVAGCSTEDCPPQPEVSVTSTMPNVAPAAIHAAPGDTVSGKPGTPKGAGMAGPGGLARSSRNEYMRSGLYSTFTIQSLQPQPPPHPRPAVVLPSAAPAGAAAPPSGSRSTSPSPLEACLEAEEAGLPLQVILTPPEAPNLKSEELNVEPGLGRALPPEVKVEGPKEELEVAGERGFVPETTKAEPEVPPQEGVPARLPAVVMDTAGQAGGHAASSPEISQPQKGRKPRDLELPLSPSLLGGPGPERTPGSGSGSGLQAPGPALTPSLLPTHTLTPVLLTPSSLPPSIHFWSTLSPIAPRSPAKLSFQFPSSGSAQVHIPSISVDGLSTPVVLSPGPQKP
# Summary of the method: as §1
# [3] = target: T3, GABPA (Homo sapiens, UniProt Q06546 1-454)
# T3 sequence: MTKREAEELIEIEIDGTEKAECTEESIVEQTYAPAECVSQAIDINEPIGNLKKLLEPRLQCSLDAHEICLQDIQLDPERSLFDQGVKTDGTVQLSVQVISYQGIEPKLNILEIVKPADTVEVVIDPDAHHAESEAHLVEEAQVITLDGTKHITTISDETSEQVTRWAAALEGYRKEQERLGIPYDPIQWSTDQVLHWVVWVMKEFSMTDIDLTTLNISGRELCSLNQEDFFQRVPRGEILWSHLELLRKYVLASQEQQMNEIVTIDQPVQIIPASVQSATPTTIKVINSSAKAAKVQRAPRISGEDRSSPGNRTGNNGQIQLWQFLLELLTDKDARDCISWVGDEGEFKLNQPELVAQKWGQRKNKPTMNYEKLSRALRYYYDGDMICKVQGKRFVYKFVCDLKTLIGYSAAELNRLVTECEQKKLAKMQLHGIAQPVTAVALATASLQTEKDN
# Summary of the method: as §1
# [4] = target: T4, ERG (Homo sapiens, UniProt P11308 1-479)
# T4 sequence: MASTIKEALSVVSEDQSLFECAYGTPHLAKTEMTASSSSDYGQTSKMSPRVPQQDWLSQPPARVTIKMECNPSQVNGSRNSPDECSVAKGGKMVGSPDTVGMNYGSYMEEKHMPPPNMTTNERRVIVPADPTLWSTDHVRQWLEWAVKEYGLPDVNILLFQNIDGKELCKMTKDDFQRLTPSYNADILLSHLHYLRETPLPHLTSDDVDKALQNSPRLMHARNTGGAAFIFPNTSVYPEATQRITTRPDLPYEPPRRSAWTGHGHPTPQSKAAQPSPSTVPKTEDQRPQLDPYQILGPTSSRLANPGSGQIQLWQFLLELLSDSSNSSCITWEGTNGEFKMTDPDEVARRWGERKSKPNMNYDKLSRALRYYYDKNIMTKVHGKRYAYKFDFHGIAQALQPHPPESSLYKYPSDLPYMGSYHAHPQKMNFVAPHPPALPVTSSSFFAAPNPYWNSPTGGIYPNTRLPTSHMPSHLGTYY
# Summary of the method: as §1
# [5] = target: ELF1 (Homo sapiens, UniProt P32519 1-619)
# Chain of ELF1 (P32519 whole entry): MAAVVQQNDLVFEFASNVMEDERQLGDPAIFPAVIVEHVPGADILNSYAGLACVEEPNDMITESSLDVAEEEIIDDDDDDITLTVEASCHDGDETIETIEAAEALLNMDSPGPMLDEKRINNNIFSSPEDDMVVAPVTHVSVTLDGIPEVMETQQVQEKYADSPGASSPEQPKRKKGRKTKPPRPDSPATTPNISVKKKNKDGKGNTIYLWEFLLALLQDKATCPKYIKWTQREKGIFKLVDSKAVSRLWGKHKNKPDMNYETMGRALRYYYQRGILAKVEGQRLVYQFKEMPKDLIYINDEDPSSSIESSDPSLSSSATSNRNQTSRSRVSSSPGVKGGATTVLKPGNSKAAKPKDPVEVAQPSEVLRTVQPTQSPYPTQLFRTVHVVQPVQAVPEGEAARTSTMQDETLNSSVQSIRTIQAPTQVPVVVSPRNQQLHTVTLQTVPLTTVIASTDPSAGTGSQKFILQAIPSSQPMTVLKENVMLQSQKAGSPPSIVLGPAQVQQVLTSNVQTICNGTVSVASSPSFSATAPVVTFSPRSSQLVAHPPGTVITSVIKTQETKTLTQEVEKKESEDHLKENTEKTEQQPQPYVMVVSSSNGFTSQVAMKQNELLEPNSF
# Summary of the method: as §1
# [6] = target: T5, EHF (Homo sapiens, UniProt Q9NZC4 1-300)
# T5 sequence: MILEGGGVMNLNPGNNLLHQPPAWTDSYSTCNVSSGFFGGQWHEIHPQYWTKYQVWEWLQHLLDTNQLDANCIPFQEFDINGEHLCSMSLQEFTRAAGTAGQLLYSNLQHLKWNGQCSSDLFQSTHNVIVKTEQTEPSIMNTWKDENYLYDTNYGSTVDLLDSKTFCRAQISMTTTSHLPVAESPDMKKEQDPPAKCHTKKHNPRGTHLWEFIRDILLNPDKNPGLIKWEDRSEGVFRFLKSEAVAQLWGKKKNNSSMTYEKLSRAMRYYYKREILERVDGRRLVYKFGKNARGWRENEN
# Summary of the method: as §1
# [7] = target: SPIB (Homo sapiens, UniProt Q01892 1-262)
# Chain of SPIB (Q01892 whole entry): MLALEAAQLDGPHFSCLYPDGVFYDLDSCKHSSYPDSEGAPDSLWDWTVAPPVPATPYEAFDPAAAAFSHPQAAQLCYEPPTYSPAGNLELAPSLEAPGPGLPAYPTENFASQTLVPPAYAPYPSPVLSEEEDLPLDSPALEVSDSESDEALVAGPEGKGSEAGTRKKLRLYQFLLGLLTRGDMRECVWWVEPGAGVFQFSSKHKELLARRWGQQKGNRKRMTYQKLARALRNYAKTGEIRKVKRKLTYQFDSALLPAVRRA
# Summary of the method: as §1
# [8] = target: T6, ELK3 (Homo sapiens, UniProt P41970 1-407)
# T6 sequence: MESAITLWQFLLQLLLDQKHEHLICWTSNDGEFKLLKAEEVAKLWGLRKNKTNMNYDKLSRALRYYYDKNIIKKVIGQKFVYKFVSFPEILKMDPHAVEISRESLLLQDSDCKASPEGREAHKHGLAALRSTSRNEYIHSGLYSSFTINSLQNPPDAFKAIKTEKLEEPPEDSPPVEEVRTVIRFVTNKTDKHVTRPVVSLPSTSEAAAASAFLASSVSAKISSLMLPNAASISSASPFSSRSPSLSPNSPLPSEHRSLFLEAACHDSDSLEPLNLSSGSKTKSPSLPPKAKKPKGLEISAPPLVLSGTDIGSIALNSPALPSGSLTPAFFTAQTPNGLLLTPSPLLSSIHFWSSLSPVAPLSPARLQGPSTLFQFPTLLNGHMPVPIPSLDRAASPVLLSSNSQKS
# Summary of the method: as §1
# [9] = target: T7, FEV (Homo sapiens, UniProt Q99581 1-238)
# T7 sequence: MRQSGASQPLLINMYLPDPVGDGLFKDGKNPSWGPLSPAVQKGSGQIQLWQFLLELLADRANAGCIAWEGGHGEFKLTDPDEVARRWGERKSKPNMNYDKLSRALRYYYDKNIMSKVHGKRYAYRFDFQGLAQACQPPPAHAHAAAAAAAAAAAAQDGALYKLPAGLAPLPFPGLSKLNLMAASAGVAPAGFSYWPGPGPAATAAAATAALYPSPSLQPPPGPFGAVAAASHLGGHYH
# Summary of the method: as §1
# [10] = target: T8, SPIC (Homo sapiens, UniProt Q8N5J4 1-248)
# T8 sequence: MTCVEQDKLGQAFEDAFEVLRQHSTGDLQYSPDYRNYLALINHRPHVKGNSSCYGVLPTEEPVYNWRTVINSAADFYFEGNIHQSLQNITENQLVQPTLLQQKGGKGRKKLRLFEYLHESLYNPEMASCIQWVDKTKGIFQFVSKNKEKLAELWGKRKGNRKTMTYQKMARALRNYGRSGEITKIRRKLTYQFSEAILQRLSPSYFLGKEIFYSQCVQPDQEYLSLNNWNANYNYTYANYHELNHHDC
# Summary of the method: as §1
# [11] = target: ELF4 (Homo sapiens, UniProt Q99607 1-663)
# Chain of ELF4 (Q99607 whole entry): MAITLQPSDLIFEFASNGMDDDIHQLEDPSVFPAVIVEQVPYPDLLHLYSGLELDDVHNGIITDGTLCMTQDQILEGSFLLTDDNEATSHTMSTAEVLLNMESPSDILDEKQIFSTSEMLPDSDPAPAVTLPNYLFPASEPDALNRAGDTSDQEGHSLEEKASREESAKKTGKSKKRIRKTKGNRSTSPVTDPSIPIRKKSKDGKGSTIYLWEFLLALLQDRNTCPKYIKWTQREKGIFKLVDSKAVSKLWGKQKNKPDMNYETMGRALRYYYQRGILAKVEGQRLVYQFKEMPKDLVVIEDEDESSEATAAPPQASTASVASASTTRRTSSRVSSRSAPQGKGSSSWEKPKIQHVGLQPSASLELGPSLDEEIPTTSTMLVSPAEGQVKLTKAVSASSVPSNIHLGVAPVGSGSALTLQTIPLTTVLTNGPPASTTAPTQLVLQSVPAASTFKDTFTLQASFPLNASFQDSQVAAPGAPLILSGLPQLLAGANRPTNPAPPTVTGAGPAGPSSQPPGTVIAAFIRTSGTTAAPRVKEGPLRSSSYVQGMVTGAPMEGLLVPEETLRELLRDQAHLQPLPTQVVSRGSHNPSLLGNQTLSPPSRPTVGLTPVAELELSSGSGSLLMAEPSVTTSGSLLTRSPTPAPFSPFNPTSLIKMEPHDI
# Summary of the method: as §1
sequence,measurement,setting,value
CGTTGC,binding signal,[1],"1.09 fold enrichment (6-mer frequency, TF over GST control)"
same,binding signal,[2],"1.19 fold enrichment (6-mer frequency, TF over GST control)"
same,binding signal,[3],"1.04 fold enrichment (6-mer frequency, TF over GST control)"
same,binding signal,[4],"1.06 fold enrichment (6-mer frequency, TF over GST control)"
same,binding signal,[5],"1.11 fold enrichment (6-mer frequency, TF over GST control)"
same,binding signal,[6],"1.07 fold enrichment (6-mer frequency, TF over GST control)"
same,binding signal,[7],"1.18 fold enrichment (6-mer frequency, TF over GST control)"
same,binding signal,[8],"1.04 fold enrichment (6-mer frequency, TF over GST control)"
same,binding signal,[9],"1.11 fold enrichment (6-mer frequency, TF over GST control)"
same,binding signal,[10],"1.25 fold enrichment (6-mer frequency, TF over GST control)"
same,binding signal,[11],"1.06 fold enrichment (6-mer frequency, TF over GST control)"
